In PubChem BioAssay (EPA / NIEHS):
The source made the active and inactive calls. The calls were made as follows: active = hit-call score of the fitted dose curve at least 0.9, where 1 is the maximum; inactive = score below 0.9.

What was measured:
[1] = ATG_GLI_CIS: Attagene CIS-FACTORIAL HepG2 Assay for human Zinc Finger Protein GLI1 (AID 2282945); details: HepG2, Attagene cis-factorial reporter mRNA, GLI element; actives raise or lower the signal
Summary of the method: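 Transiently transfected HepG2 cells report endogenous transcription factor activity via cis-element-driven reporter units. After 24 h compound exposure, reporter mRNA was measured by RT-PCR with capillary electrophoresis; bidirectional fitting against DMSO baseline.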

[2] = ATG_GRE_CIS: Attagene CIS-FACTORIAL HepG2 Assay for human Glucocorticoid Response Elements (GRE) (AID 2282947); details: HepG2 GRE cis-reporter, Attagene multiplex mRNA; actives raise or lower the signal
Summary of the method: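 Fluorescence intensity of reporter-specific cDNA fragments, separated by capillary electrophoresis, provides the signal. Constructs carry cis-regulating promoters in transiently transfected HepG2 liver cells; 24 h incubation; fitting is bidirectional against DMSO.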

[3] = ATG_ISRE_CIS: Attagene CIS-FACTORIAL HepG2 Assay for human Interferon Regulatory Factor 1 (IRF1) binding to an Interferon-Stimulated Response Element (ISRE) (AID 2282948); details: HepG2 ISRE cis-reporter (Attagene), mRNA transcription readout; actives raise or lower the signal
Summary of the method: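 Signal reflects induction or loss of ISRE-linked reporter mRNA in transiently transfected HepG2 cells after a 24 h treatment, detected by fluorescent RT-PCR fragments on capillary electrophoresis and normalised to DMSO.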

[4] = ATG_M_32_CIS: Attagene CIS-FACTORIAL HepG2 Assay for M32 Transcription Factor (Internal Marker) (AID 2282949); details: HepG2 Attagene cis-factorial M32 reporter, mRNA; actives raise or lower the signal;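 also: background control marker of the multiplexed CIS panel rather than a real target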
Summary of the method: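 HepG2 transfectants (cis-regulated reporter transcription units) dosed 24 h. Reporter mRNA by RT-PCR plus CE, analysed as gain or loss relative to DMSO.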

[5] = ATG_M_06_CIS: Attagene CIS-FACTORIAL HepG2 Assay for M06 Transcription Factor (Internal Marker) (AID 2282950); details: HepG2 Attagene CIS-FACTORIAL M06 internal marker reporter; actives raise or lower the signal
Summary of the method: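 HepG2 liver cells, 24 h exposure. Reporter transcripts from transfected cis-element constructs quantified by RT-PCR/capillary electrophoresis fluorescence. Bidirectional curve fit against DMSO.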

[6] = target: Hypoxia-inducible factor 1-alpha (Homo sapiens) (UniProt Q16665); test: ATG_HIF1a_CIS: Attagene CIS-FACTORIAL HepG2 Assay for human Hypoxia Inducible Factor 1 (HIF1A) (AID 2282951); details: HepG2 Attagene cis-factorial HIF1a reporter transcription; actives raise or lower the signal
Summary of the method: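 Transient MRTU transfection of human HepG2 liver cells, 24 h compound treatment, then total RNA isolation, oligo(dT) reverse transcription, PCR amplification, fluorescent labelling and capillary electrophoresis of reporter fragments. Gain or loss relative to DMSO.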

[7] = target: Hepatocyte nuclear factor 6 (Homo sapiens) (UniProt Q9UBC0); test: ATG_HNF6_CIS: Attagene CIS-FACTORIAL HepG2 Assay for human Hepatocyte Nuclear Factor 6 (HNF6) (AID 2282952); details: HepG2 Attagene cis-factorial HNF6 reporter transcription; actives raise or lower the signal
Summary of the method: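 Readout: fluorescent reporter-transcript fragments resolved by capillary electrophoresis after RT-PCR, reflecting endogenous factor activity in transfected HepG2. Exposure 24 h. Gain or loss of signal fitted bidirectionally against DMSO.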

[8] = ATG_MRE_CIS: Attagene CIS-FACTORIAL HepG2 Assay for human Metal Responsive Element (MRE) (AID 2282954); details: HepG2 MRE cis-reporter transcription, Attagene multiplex; actives raise or lower the signal
Summary of the method: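 Measured here is mRNA induction from an MRE cis-element reporter in HepG2 after 24 h, quantified by fluorescence of labelled RT-PCR products on capillary electrophoresis; gain- and loss-of-signal fits use DMSO as baseline.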

[9] = ATG_PBREM_CIS: Attagene CIS-FACTORIAL HepG2 Assay for human Phenobarbital-responsive Enhancer Module (PBREM) (AID 2282955); details: HepG2 PBREM cis-reporter, Attagene multiplexed transcription; actives raise or lower the signal
Summary of the method: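 Endogenous transcription factors in human liver HepG2 cells drive a PBREM cis-element reporter, whose transcript level after 24 h treatment is quantified by RT-PCR with capillary electrophoresis; activity fitted in both directions against DMSO.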

[10] = target: Paired box protein Pax-6 (Homo sapiens) (UniProt P26367); test: ATG_Pax6_CIS: Attagene CIS-FACTORIAL HepG2 Assay for human Paired Box 6 (PAX6) (AID 2282956); details: HepG2 CIS-FACTORIAL PAX6 reporter transcription, RNA readout; actives raise or lower the signal
Summary of the method: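 Values derive from bidirectional curve fitting of reporter mRNA signal relative to DMSO. HepG2 cells bearing transfected cis-regulated MRTUs were exposed for 24 h; transcripts were read by RT-PCR and capillary electrophoresis.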

[11] = ATG_PXRE_CIS: Attagene CIS-FACTORIAL HepG2 Assay for human Pregnane X Receptor Element (PXRE) (AID 2282957); details: HepG2 Attagene CIS-FACTORIAL PXRE reporter, mRNA; actives raise or lower the signal
Summary of the method: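 Read-out: fluorescence of reporter-specific RT-PCR products resolved by capillary electrophoresis, fitted bidirectionally relative to DMSO. Human HepG2 liver cells carried transfected cis-promoter reporter units and were exposed to chemicals for 24 h.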

[12] = ATG_PPRE_CIS: Attagene CIS-FACTORIAL HepG2 Assay for human Peroxisome Proliferator-activated Response Element (PPRE) (AID 2282958); details: HepG2 PPRE cis-element reporter, Attagene transcription factor profiling; actives raise or lower the signal
Summary of the method: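 HepG2, transient MRTU transfection (cis promoter elements, endogenous TFs). 24 h dosing. RNA → oligo(dT) RT → PCR → 6-FAM primer extension → HpaI digest → CE. Bidirectional fit vs DMSO.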

[13] = ATG_RORE_CIS: Attagene CIS-FACTORIAL HepG2 Assay for human RAR-related Orphan Receptor Element (RORE) (AID 2282959); details: HepG2 Attagene cis-factorial RORE reporter, mRNA; actives raise or lower the signal
Summary of the method: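 Transient MRTU transfection of human HepG2 liver cells (FuGene 6); 24 h compound exposure; TriZol RNA, oligo(dT) RT, PCR, FAM labeling, HpaI cut, CE fragment analysis. DMSO = negative control/baseline.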

[14] = ATG_Sox_CIS: Attagene CIS-FACTORIAL HepG2 Assay for human SRY-box transcription factor (SOX) (AID 2282960); details: HepG2 Attagene cis-factorial SOX reporter, mRNA; actives raise or lower the signal
Summary of the method: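 Endogenous factor activity in human liver HepG2 cells carrying transfected cis-regulated reporter units. RNA taken 24 h post-dose, reverse-transcribed, PCR-amplified and sized by capillary electrophoresis. Gain or loss of signal fitted relative to DMSO.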

[15] = target: Transcription factor Sp1 (Homo sapiens) (UniProt P08047); test: ATG_Sp1_CIS: Attagene CIS-FACTORIAL HepG2 Assay for human Specificity Protein 1 (Sp1) (AID 2282961); details: HepG2 Sp1 cis-reporter transcription, actives raise or lower the signal
Summary of the method: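 Transient MRTU-transfected HepG2, 24 h compound exposure. Total RNA → oligo(dT) RT → PCR of reporter → 6-FAM primer extension → HpaI digest → CE. Endpoint fitted both directions vs DMSO.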

[16] = ATG_SREBP_CIS: Attagene CIS-FACTORIAL HepG2 Assay for human Sterol Regulatory Element Binding (SREBP) (AID 2282962); details: HepG2 Attagene cis-factorial SREBP reporter, mRNA; actives raise or lower the signal
Summary of the method: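 Values derive from bidirectional curve fitting with DMSO as baseline. The underlying measurement is reporter mRNA from cis-element-regulated units in transiently transfected HepG2, quantified by RT-PCR and capillary electrophoresis after 24 h exposure.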

[17] = target: Signal transducer and activator of transcription 3 (Homo sapiens) (UniProt P40763); test: ATG_STAT3_CIS: Attagene CIS-FACTORIAL HepG2 Assay for human Signal Transducer and Activator of Transcription 3 (STAT3) (AID 2282963); details: HepG2, Attagene cis-factorial STAT3 reporter transcription; actives raise or lower the signal
Summary of the method: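 Fluorescence intensity of 6-FAM-labelled reporter fragments, separated by capillary electrophoresis after RT-PCR, gave the signal. Cells were HepG2 transfected with cis-element reporter units and treated 24 h; fitting was bidirectional relative to DMSO.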

[18] = ATG_TA_CIS: Attagene CIS-FACTORIAL HepG2 Assay for human TA Basal Promoter (AID 2282964); details: HepG2 Attagene CIS-factorial TA basal promoter reporter; actives raise or lower the signal
Summary of the method: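 Fluorescence from labelled RT-PCR reporter fragments, separated by capillary electrophoresis, gives the signal. Cells: HepG2 transiently carrying multiple reporter units, 24 h chemical dosing. Gain or loss relative to DMSO.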

[19] = target: Heat shock factor protein 1 (Homo sapiens) (UniProt Q00613); test: ATG_HSE_CIS: Attagene CIS-FACTORIAL HepG2 Assay for human Heat Shock Transcription Factor 1 (HSE) (AID 2282953); details: HepG2 HSE cis-reporter, Attagene RNA transcription; actives raise or lower the signal
Summary of the method: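 Endogenous transcription factor activity captured via cis-promoter reporter units transfected into HepG2; treatment lasted 24 h. Fluorescence intensity of reporter fragments analysed with bidirectional curve fitting, DMSO baseline.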

Measured: AC50

Sequence of Paired box protein Pax-6 (Homo sapiens) (P26367 whole entry, looked up): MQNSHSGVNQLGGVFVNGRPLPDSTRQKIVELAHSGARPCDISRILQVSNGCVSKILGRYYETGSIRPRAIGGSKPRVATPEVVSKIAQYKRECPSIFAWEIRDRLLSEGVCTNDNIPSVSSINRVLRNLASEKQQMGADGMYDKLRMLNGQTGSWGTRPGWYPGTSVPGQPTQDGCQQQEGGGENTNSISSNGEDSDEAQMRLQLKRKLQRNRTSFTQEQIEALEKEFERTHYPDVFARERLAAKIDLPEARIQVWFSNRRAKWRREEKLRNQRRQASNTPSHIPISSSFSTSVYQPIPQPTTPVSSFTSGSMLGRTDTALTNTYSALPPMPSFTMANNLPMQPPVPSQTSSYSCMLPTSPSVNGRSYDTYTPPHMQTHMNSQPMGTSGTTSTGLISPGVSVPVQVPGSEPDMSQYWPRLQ
Sequence of Transcription factor Sp1 (Homo sapiens) (P08047 whole entry, looked up): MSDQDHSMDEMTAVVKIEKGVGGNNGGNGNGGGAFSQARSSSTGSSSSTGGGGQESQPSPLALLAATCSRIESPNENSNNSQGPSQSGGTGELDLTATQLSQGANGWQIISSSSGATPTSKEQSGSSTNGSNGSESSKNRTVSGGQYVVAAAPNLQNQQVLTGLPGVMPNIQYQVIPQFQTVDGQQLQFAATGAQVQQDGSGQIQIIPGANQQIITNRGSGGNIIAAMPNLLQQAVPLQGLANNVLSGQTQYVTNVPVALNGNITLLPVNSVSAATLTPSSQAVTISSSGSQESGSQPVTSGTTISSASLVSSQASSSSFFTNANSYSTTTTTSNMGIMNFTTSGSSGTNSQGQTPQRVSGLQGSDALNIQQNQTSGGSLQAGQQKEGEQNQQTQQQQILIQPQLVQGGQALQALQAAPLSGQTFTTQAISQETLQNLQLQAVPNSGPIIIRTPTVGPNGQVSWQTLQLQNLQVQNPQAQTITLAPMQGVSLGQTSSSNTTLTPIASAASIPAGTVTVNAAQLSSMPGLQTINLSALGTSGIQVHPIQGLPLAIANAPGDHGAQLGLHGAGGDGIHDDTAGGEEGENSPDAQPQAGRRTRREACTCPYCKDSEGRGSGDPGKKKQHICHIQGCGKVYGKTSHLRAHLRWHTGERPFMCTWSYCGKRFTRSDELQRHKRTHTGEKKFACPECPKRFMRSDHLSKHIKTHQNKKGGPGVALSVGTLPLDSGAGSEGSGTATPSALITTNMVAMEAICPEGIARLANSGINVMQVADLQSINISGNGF
Sequence of Hypoxia-inducible factor 1-alpha (Homo sapiens) (Q16665 whole entry, looked up, the tested form may be a part): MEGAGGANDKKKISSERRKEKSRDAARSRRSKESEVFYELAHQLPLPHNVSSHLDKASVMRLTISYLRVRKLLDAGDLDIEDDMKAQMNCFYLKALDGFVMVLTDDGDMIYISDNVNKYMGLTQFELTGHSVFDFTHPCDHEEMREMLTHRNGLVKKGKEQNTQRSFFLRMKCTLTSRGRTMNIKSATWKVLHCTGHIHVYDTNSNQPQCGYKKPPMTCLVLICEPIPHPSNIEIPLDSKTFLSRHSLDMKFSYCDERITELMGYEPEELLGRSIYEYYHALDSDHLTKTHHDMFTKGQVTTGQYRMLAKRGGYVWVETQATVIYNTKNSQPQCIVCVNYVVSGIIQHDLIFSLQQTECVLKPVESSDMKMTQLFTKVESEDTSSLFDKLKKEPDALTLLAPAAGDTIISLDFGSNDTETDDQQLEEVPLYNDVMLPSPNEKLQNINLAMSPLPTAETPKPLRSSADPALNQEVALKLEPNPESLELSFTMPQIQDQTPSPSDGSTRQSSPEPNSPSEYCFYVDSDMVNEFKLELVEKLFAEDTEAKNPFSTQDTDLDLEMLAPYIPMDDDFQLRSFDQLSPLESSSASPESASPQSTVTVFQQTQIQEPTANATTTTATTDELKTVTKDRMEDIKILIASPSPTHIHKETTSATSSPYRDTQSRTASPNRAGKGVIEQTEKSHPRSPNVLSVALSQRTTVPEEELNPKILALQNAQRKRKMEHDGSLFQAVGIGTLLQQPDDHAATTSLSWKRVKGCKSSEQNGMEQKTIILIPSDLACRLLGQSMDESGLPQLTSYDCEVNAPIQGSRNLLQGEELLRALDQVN
Sequence of Hepatocyte nuclear factor 6 (Homo sapiens) (Q9UBC0 whole entry, looked up, the tested form may be a part): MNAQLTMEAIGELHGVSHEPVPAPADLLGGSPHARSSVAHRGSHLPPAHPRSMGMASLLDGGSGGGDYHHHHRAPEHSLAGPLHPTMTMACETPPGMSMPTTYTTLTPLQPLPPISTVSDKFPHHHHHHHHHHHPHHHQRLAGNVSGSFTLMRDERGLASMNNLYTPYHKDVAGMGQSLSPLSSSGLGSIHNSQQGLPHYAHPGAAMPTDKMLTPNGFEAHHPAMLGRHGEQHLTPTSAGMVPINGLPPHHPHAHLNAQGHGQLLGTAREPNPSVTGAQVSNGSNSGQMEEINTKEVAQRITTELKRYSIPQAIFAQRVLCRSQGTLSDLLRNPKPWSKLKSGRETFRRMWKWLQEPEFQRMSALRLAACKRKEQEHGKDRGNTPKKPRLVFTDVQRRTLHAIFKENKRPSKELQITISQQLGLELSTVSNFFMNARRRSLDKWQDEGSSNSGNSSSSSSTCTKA
Sequence of Signal transducer and activator of transcription 3 (Homo sapiens) (P40763 whole entry, looked up, the tested form may be a part): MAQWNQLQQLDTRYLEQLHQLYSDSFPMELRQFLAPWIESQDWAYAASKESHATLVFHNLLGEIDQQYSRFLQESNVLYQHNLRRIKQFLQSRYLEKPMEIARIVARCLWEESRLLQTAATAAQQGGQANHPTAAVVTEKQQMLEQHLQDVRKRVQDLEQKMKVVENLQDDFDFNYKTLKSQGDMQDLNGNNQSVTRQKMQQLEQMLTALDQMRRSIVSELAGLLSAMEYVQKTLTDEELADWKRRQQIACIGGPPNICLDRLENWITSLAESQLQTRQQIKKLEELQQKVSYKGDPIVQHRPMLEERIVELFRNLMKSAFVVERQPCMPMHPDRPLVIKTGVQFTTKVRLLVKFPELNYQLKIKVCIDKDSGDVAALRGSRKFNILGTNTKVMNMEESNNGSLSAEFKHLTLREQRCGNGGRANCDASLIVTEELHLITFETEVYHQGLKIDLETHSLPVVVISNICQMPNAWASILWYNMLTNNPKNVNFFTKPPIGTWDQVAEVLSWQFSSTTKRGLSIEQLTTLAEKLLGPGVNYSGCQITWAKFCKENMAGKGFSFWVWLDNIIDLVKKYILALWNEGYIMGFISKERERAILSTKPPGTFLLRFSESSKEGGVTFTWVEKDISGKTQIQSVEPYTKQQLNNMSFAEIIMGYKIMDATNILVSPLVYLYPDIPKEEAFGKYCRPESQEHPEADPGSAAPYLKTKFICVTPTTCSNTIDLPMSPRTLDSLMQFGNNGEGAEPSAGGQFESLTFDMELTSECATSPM
Sequence of Heat shock factor protein 1 (Homo sapiens) (Q00613 whole entry, looked up, the tested form may be a part): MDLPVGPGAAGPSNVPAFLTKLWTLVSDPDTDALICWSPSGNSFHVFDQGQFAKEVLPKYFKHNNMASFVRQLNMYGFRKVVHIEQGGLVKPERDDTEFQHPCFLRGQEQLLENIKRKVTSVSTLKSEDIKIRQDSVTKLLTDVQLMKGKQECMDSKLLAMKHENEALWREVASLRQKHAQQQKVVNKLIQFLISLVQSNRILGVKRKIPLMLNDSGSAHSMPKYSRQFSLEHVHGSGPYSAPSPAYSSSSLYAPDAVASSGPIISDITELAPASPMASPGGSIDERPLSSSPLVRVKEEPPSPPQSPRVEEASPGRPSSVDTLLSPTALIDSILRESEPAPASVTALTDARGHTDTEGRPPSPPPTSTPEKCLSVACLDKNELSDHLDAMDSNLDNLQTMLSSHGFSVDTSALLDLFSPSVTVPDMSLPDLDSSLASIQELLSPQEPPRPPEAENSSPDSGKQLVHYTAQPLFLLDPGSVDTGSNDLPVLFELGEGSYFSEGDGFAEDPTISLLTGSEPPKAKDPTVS

CCOC(=O)C(C)OC(=O)c1cc(Oc2ccc(C(F)(F)F)cc2Cl)ccc1[N+](=O)[O-] (centres undefined)
active: [9] 19.1 µM | [11] 7.84 µM | [12] 11.7 µM | [13] 50 µM | [16] 19.3 µM
not listed: [19]
inactive: all other assays above

CCOc1nc(C(Cl)(Cl)Cl)ns1
active: [11] 33.5 µM | [13] 70.3 µM
not listed: [2] | [19]
inactive: all other assays above

CC(C)NC(=O)N1CC(=O)N(c2cc(Cl)cc(Cl)c2)C1=O
active: [9] 11.8 µM | [11] 5.44 µM | [12] 23.2 µM
not listed: [2] | [19]
inactive: all other assays above

CCOP(=S)(OCC)Oc1nc(Cl)n(C(C)C)n1
active: [11] 0.655 µM | [16] 5.98 µM
not listed: [9] | [12] | [19]
inactive: all other assays above

CCNP(=S)(OC)O/C(C)=C/C(=O)OC(C)C (centres undefined)
active: [9] 14.7 µM | [11] 2.6 µM | [16] 16.3 µM
not listed: [12] | [19]
inactive: all other assays above

COP(=O)(OC)O/C(C)=C/C(=O)N(C)C
active: [11] 68.5 µM
not listed: [2] | [9]
inactive: all other assays above

CC(C)(C)C(=O)C(Oc1ccc(Cl)cc1)n1cncn1 (centres undefined)
active: [9] 19.5 µM | [11] 5.02 µM | [12] 50 µM
not listed: [19]
inactive: all other assays above

CN/C(=N\[N+](=O)[O-])NCc1cnc(Cl)s1
not listed: [2] | [12]
inactive: all other assays above

Cc1cc(C)nc(Nc2ccccc2)n1
active: [9] 50 µM | [12] 16.7 µM | [16] 23 µM
not listed: [19]
inactive: all other assays above

CNC(=O)N(C)c1nnc(C(C)(C)C)s1
active: [11] 50 µM
not listed: [2] | [6] | [19]
inactive: all other assays above

CCOP(=O)(OCC)Oc1nc(Cl)c(Cl)cc1Cl
active: [11] 45.7 µM | [12] 29.9 µM | [16] 15.6 µM
not listed: [19]
inactive: all other assays above

CC(C)Nc1nc(Cl)nc(NC(C)C)n1
active: [11] 15.3 µM
not listed: [2] | [13] | [19]
inactive: all other assays above

COc1cc(Cl)c(OC)cc1Cl
active: [11] 50 µM
not listed: [9] | [12] | [13] | [19]
inactive: all other assays above

CC1(C)C(C=C(Cl)Cl)C1C(=O)OC(C#N)c1cccc(Oc2ccccc2)c1 (centres undefined)
active: [8] 14.9 µM | [9] 13.1 µM | [11] 2.32 µM
not listed: [12] | [19]
inactive: all other assays above

CC1(C)CON(Cc2ccccc2Cl)C1=O
active: [11] 14.8 µM | [12] 50 µM | [13] 13.4 µM
not listed: [2] | [19]
inactive: all other assays above
